Results filed as inconclusive are left out. Active and inactive are the calls of the source.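 The calls were made as follows, unless noted: active = normalized viability below 100% at a tested concentration; inactive = the rest.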
Assays:
[1] = viability loss in pontine glioma line – cell-based, SU-DIPG-XVII, MIPE5.0, CellTiter-Glo, qHTS, dose response (AID 1347060; cut-off not given, nearly all actives have AC50 up to about 26 µM;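 also: cells exposed to compound for 48 hours before viability readout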); details: CellTiter-Glo ATP luminescence
[2] = viability loss in pontine glioma line – cell-based, SU-DIPG-XIII, MIPE4.0, CellTiter-Glo, qHTS, dose response (AID 1347061; cut-off not given, nearly all actives have AC50 up to about 37 µM;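 also: cells exposed to compound for 48 hours before readout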); details: CellTiter-Glo ATP luminescence
[3] = viability loss in pontine glioma line – cell-based, JHH-DIPG-1, MIPE4.0, CellTiter-Glo, qHTS, dose response (AID 1347062; cut-off not given, nearly all actives have AC50 up to about 27 µM;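 also: cells exposed to compound for two days before readout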); details: JHH-DIPG-1 viability, CellTiter-Glo ATP luminescence
[4] = viability loss in pontine glioma line – cell-based, SU-DIPG-IV, MIPE4.0, CellTiter-Glo, qHTS, dose response (AID 1347063; cut-off not given, nearly all actives have AC50 up to about 30 µM;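 also: compound exposure lasted 48 hours before the viability readout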); details: CellTiter-Glo ATP luminescence
[5] = viability loss in pontine glioma line – cell-based, SU-DIPG-XIII, MIPE5.0, CellTiter-Glo, qHTS, dose response (AID 1347064; cut-off not given, nearly all actives have AC50 up to about 23 µM;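 also: cells exposed to compound for 48 hours before the viability read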); details: CellTiter-Glo ATP luminescence
[6] = viability loss in pontine glioma line – cell-based, SU-DIPG-XXV, MIPE5.0, CellTiter-Glo, qHTS, dose response (AID 1347065; cut-off not given, nearly all actives have AC50 up to about 26 µM;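 also: cells exposed to compound for 48 hours before ATP readout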); details: CellTiter-Glo ATP luminescence
[7] = growth inhibition of DIPG cells – cell-based, MIPE4.0 library, CellTiter-Glo luminescence, qHTS (AID 1347066; cut-off not given, nearly all actives have AC50 up to about 30 µM;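 also: cells exposed to compound for 48 hours before readout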); details: SU-DIPG-VI viability, CellTiter-Glo ATP luminescence
[8] = JHH-DIPG-1 glioma cell viability, MIPE5.0 library, CellTiter-Glo luminescence, qHTS (AID 1347067; cut-off not given, nearly all actives have AC50 up to about 26 µM;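 also: cells exposed to compound for 48 hours before readout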); details: JHH-DIPG-1 glioma viability, CellTiter-Glo ATP luminescence
[9] = growth inhibition of DIPG cells – cell-based, MIPE5.0 library, qHTS (AID 1347068; cut-off not given, nearly all actives have IC50 up to about 30 µM;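 also: cells exposed to compound for 48 hours before viability readout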); details: SU-DIPG-XXV viability
[10] = viability loss with induced miR-34 in A549 – imaging, A549 dox-inducible miR-34, nuclei and caspase counts, primary screen (AID 1347080;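 active = compounds whose cell count with miR-34 switched on is under 0.7 times the count with it off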); details: A549 miR-34 inducible, Hoechst nuclei count, 48 h
[11] = compounds altering HSF1 focus formation in cells – imaging, Selleck Cancer Library (AID 1347162; in the data active = plate-normalised HSF1 focus index below about 0.46); details: human cells, HSF1 nuclear foci imaging, at 10 µM; SSMD: measured here: HSF1 foci SSMD mean; cell count: measured here: cell number; plate-normalised HSF1 focus index: stronger effect = lower value
[12] = MELAS cybrid and Rieske KO viability enhancers – cell-based, MELAS cybrids, Rieske KO mouse fibroblasts, CellTiter-Glo, primary screen (AID 1508586;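 active = mean z-score across replicates of 1.96 or higher in either the MELAS or the Rieske mutant cell line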;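 also: z relative to plate mean and SD of compound and empty wells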); details: low glucose
[13] = drug combination growth inhibition, ovarian cancer – cell-based, oncology-focused library, rucaparib conditional, profiling panel (AID 1508598); details: patient-derived ovarian cancer cells, CellTiter-Glo viability, 144 h, stronger effect = lower value
[14] = stronger effect = lower value, cell number ratio, induced over uninduced
[15] = measured here: relative caspase fold change +Dox/-Dox
[16] = measured here: total cells with miR-34 induction, stronger effect = lower value
[17] = measured here: total cells without miR-34 induction
[18] = MELAS cybrid survival, CellTiter-Glo 48 h, stronger effect = higher value
[19] = Rieske KO mouse fibroblast survival, CellTiter-Glo 72 h
[20] = at 0.000305 µM, OCI-C5x cells, with rucaparib 10 µM, 100% = cells with rucaparib alone
[21] = at 0.000305 µM, OCI-C5x cells, without rucaparib
[22] = at 0.000305 µM, OCI-P5x cells, with rucaparib 20 µM, 100% = cells with rucaparib alone
[23] = at 0.000305 µM, OCI-P5x cells, without rucaparib
[24] = at 0.00122 µM, OCI-C5x cells, with rucaparib 10 µM, 100% = cells with rucaparib alone
[25] = at 0.00122 µM, OCI-C5x cells, without rucaparib
[26] = at 0.00122 µM, OCI-P5x cells, with rucaparib 20 µM, 100% = cells with rucaparib alone
[27] = at 0.00122 µM, OCI-P5x cells, without rucaparib
[28] = at 0.00488 µM, OCI-C5x cells, with rucaparib 10 µM, 100% = cells with rucaparib alone
[29] = at 0.00488 µM, OCI-C5x cells, without rucaparib
[30] = at 0.00488 µM, OCI-P5x cells, with rucaparib 20 µM, 100% = cells with rucaparib alone
[31] = at 0.00488 µM, OCI-P5x cells, without rucaparib
[32] = at 0.0195 µM, OCI-C5x cells, with rucaparib 10 µM, 100% = cells with rucaparib alone
[33] = at 0.0195 µM, OCI-C5x cells, without rucaparib
[34] = at 0.0195 µM, OCI-P5x cells, with rucaparib 20 µM, 100% = cells with rucaparib alone
[35] = at 0.0195 µM, OCI-P5x cells, without rucaparib
[36] = at 0.0781 µM, OCI-C5x cells, with rucaparib 10 µM, 100% = cells with rucaparib alone
[37] = at 0.0781 µM, OCI-C5x cells, without rucaparib
[38] = at 0.0781 µM, OCI-P5x cells, with rucaparib 20 µM, 100% = cells with rucaparib alone
[39] = at 0.0781 µM, OCI-P5x cells, without rucaparib
[40] = at 0.313 µM, OCI-C5x cells, with rucaparib 10 µM, 100% = cells with rucaparib alone
[41] = at 0.313 µM, OCI-C5x cells, without rucaparib
[42] = at 0.313 µM, OCI-P5x cells, with rucaparib 20 µM, 100% = cells with rucaparib alone
[43] = at 0.313 µM, OCI-P5x cells, without rucaparib
[44] = at 1.25 µM, OCI-C5x cells, with rucaparib 10 µM, 100% = cells with rucaparib alone
[45] = at 1.25 µM, OCI-C5x cells, without rucaparib
[46] = at 1.25 µM, OCI-P5x cells, with rucaparib 20 µM, 100% = cells with rucaparib alone
[47] = at 1.25 µM, OCI-P5x cells, without rucaparib
[48] = at 5 µM, OCI-C5x cells, with rucaparib 10 µM, 100% = cells with rucaparib alone
[49] = at 5 µM, OCI-C5x cells, without rucaparib
[50] = at 5 µM, OCI-P5x cells, with rucaparib 20 µM, 100% = cells with rucaparib alone
[51] = at 5 µM, OCI-P5x cells, without rucaparib

COc1ncc(-c2ccc3nccc(-c4ccnnc4)c3c2)cc1NS(=O)(=O)c1ccc(F)cc1F
AC50 [1]: 26.3 nM (active)
AC50 [2]: 46.9 nM (active)
AC50 [3]: 1660 nM (active)
AC50 [4]: 10.5 nM (active)
AC50 [5]: 46.8 nM (active)
AC50 [6]: 16.6 nM (active)
AC50 [7]: 33.2 nM (active)
AC50 [8]: 93.4 nM (active)
IC50 [9]: 105 nM (active)
fold change [10, 14]: 1.04 (inactive)
fold change [10, 15]: 0.656
cell count [10, 16]: 1270
cell count [10, 17]: 1220
SSMD [11]: -1.81
cell count [11]: 6380
plate-normalised HSF1 focus index [11]: 0.907 (inactive)
z-score [12, 18]: 1.15 (inactive)
z-score [12, 19]: -2.62
viability [13, 20]: 107% (inactive)
viability [13, 21]: 105% (inactive)
viability [13, 22]: 86.7% (active)
viability [13, 23]: 84.8% (active)
viability [13, 24]: 84.7% (active)
viability [13, 25]: 89.8% (active)
viability [13, 26]: 67.8% (active)
viability [13, 27]: 69.1% (active)
viability [13, 28]: 62.5% (active)
viability [13, 29]: 53.2% (active)
viability [13, 30]: 43.9% (active)
viability [13, 31]: 46.3% (active)
viability [13, 32]: 39.4% (active)
viability [13, 33]: 37.6% (active)
viability [13, 34]: 31.6% (active)
viability [13, 35]: 27% (active)
viability [13, 36]: 32.8% (active)
viability [13, 37]: 30.6% (active)
viability [13, 38]: 24.3% (active)
viability [13, 39]: 17.1% (active)
viability [13, 40]: 23.7% (active)
viability [13, 41]: 23.6% (active)
viability [13, 42]: 17.6% (active)
viability [13, 43]: 11% (active)
viability [13, 44]: 23.9% (active)
viability [13, 45]: 23.5% (active)
viability [13, 46]: 13.9% (active)
viability [13, 47]: 8.06% (active)
viability [13, 48]: 10.5% (active)
viability [13, 49]: 9.68% (active)
viability [13, 50]: 2.14% (active)
viability [13, 51]: 1.41% (active)

C=CC(=O)Nc1cccc(Oc2nc(Nc3ccc(N4CCN(C)CC4)cc3OC)ncc2Cl)c1
AC50 [1]: 3320 nM (active)
outcome [2]: inactive
AC50 [3]: 20900 nM (active)
AC50 [4]: 14800 nM (active)
AC50 [5]: 6610 nM (active)
AC50 [6]: 4170 nM (active)
AC50 [7]: 16600 nM (active)
AC50 [8]: 8330 nM (active)
IC50 [9]: 2630 nM (active)
fold change [10, 14]: 0.841 (inactive)
fold change [10, 15]: 0.924
cell count [10, 16]: 4420
cell count [10, 17]: 5250
SSMD [11]: -3.65
cell count [11]: 5190
plate-normalised HSF1 focus index [11]: 0.843 (inactive)
z-score [12, 18]: -0.337 (inactive)
z-score [12, 19]: 0.584
viability [13, 20]: 115% (inactive)
viability [13, 21]: 104% (inactive)
viability [13, 22]: 114% (inactive)
viability [13, 23]: 112% (inactive)
viability [13, 24]: 117% (inactive)
viability [13, 25]: 120% (inactive)
viability [13, 26]: 108% (inactive)
viability [13, 27]: 114% (inactive)
viability [13, 28]: 107% (inactive)
viability [13, 29]: 118% (inactive)
viability [13, 30]: 119% (inactive)
viability [13, 31]: 118% (inactive)
viability [13, 32]: 115% (inactive)
viability [13, 33]: 112% (inactive)
viability [13, 34]: 108% (inactive)
viability [13, 35]: 118% (inactive)
viability [13, 36]: 119% (inactive)
viability [13, 37]: 116% (inactive)
viability [13, 38]: 115% (inactive)
viability [13, 39]: 115% (inactive)
viability [13, 40]: 115% (inactive)
viability [13, 41]: 120% (inactive)
viability [13, 42]: 119% (inactive)
viability [13, 43]: 118% (inactive)
viability [13, 44]: 106% (inactive)
viability [13, 45]: 45.1% (active)
viability [13, 46]: 108% (inactive)
viability [13, 47]: 94.6% (active)
viability [13, 48]: 91.6% (active)
viability [13, 49]: 115% (inactive)
viability [13, 50]: 104% (inactive)
viability [13, 51]: 67.9% (active)
